An excerpt weighted towards active compounds, which were near 7% of everything screened.
HP1b chromo inh = inhibitors of HP1-beta chromodomain binding to methylated histone tails; Potency, µM (top dose mostly 114 µM), without a hit: top-dose activity change, negative = inhibition, most hits filed as inhibitors; 390,000 tested, 0.56% active; P83916; AID 540317; AlphaScreen HP1-beta / biotin-H3K9me3 peptide binding; further: potency means the concentration at half of the fitted maximal effect; nearly all actives have a fitted effect of over 70% in size
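Compound inhibition of the preformed complex between 50 nM HP1-beta and 50 nM biotinylated H3K9me3 peptide was read by AlphaScreen. Buffer was PBS pH 7.4 with 0.01% Tween-20. Incubations ran 30 min at room temperature, with 10 ug/mL donor/acceptor beads.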
JMJD2A Tudor = JMJD2A Tudor domain (human) inhibition. AID 504339. O75164. AlphaScreen JMJD2A-Tudor / H3K4me3 peptide binding. Potency, µM (doses to about 114 µM), without a hit: at the top dose activity change, negative = inhibition, most hits filed as inhibitors. 390,000 tested, 4.4% active; further: potency means the concentration at half of the fitted maximal effect; on the % scale 0 is the no-effect control and ±100 the full control effect; nearly all actives have a fitted effect of over 50% in size
PLK1 PBD inh = PLK1 (human) polo-box domain binding inhibition; AID 720504; 360,000 tested, 2.8% active; P53350; Potency, µM, for the others: max response, negative = inhibition, usual class: inhibitors; Plk1 PBD binding of FITC phosphopeptide, fluorescence polarization; further: potency means the concentration at half of the fitted maximal effect; series mostly up to about 57 µM; on the % scale 0 is the no-effect control and ±100 the full control effect; nearly all actives have a fitted effect of over 65% in size
PI5P4Ka inh = PI5P4K alpha (human) kinase inhibition. PI5P4Kalpha enzyme, ADP-Glo luminescence, 60 min; hits give low values. max response, %. 330,000 tested, 1.2% active. AID 652105; active means max response of -50% or lower; inconclusive means between -30% and -50%; inactive means -30% or higher; further: value at the top dose of about 77 µM; on the % scale 0 is the no-effect control and ±100 the full control effect
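Human PI5P4Kalpha with substrate in 0.038 M HEPES pH 7.4, 0.28 mM EGTA, 0.1% CHAPS, 5% DMSO; reaction started with 5 microM ATP (final), 60 min at room temperature. ADP formed read by ADP-Glo luminescence.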
GCN5L2 inh = blocks human GCN5L2 histone acetyltransferase; Potency, µM (top dose mostly 58.9 µM), inactives show at the top dose activity change, negative = inhibition, most hits filed as inhibitors; 390,000 tested, 0.21% active; GCN5L2 HAT assay, ThioGlo1 CoA-SH fluorescence; further: potency means the concentration at half of the fitted maximal effect; on the % scale 0 is the no-effect control and ±100 the full control effect
Target sequence (Q92830 whole entry, looked up): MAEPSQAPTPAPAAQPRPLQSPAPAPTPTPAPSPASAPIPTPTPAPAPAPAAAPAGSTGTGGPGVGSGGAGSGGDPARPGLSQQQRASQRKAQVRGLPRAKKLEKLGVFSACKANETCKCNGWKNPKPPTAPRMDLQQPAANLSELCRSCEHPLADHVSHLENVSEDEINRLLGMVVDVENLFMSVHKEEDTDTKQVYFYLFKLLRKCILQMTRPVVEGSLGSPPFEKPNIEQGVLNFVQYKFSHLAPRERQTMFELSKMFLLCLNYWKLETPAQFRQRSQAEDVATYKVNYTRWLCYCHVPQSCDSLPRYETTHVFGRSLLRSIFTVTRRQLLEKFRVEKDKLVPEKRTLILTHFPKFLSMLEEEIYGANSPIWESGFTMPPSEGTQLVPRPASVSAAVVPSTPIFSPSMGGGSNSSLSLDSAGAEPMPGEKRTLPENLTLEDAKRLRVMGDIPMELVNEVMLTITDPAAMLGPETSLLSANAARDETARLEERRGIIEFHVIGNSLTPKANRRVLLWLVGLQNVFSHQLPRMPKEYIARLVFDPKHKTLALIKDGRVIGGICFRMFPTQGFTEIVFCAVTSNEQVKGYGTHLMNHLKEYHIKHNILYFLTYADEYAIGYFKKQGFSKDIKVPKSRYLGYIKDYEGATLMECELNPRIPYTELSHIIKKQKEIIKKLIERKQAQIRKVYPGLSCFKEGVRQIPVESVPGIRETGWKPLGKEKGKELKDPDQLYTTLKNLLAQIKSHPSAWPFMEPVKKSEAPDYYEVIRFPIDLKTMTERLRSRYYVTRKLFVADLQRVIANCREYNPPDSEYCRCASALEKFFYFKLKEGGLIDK
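GCN5L2 (20nM final) in 50mM HEPES, 0.1mM EDTA pH 7.5, 0.01% Tween-20 was preincubated 15 min at room temperature with compound, then given ThioGlo1 (50uM), H3(1-25) peptide (75uM) and acetyl-CoA (70uM); CoA-thiol fluorescence (Ex340/Em540) was read at 0 and 20 min.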
BAZ2B block = blocks human BAZ2B | 360,000 tested, 4.4% active | Potency, µM (series often up to 114 µM), for inactives: top-dose activity change, negative = inhibition, usual class: inhibitors | AlphaScreen BAZ2B-H3K14Ac peptide displacement | Q9UIF8; further: potency means the concentration at half of the fitted maximal effect; on the % scale 0 is the no-effect control and ±100 the full control effect; nearly all actives have a fitted effect of over 60% in size
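Inhibition is scored as reduced AlphaScreen emission. The BAZ2B/b-H3(5-23)K14Ac complex (50 nM each) in PBS pH 7.4, 0.01% Tween-20 meets compound (up to 110 uM) for 30 min at RT before bead addition.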
* marks the source's active call; other numbers are inactive results; ? = inconclusive; . = no result given; ! = not active in a repeat; [ ] = dose if it differs, or a comment. Unless noted, the call rests on the fitted dose curve; in most records, active means well fitted curve in the direction sought with a large enough effect; inconclusive means small, poorly fitted or top-dose-only effect, or another doubt; inactive means no such curve, though single readings can be large; an effect the other way counts as inactive or inconclusive.

SMILES	HP1b chromo inh	JMJD2A Tudor	PLK1 PBD inh	PI5P4Ka inh	GCN5L2 inh	BAZ2B block
O=Cc1ccccc1-n1cccn1	22%	-3%	-1%	1	-1%	0%
O=C(Nc1cc(C(=O)Nc2ccccc2C(=O)O)cc(C(=O)Nc2ccccc2C(=O)O)c1)c1ccccc1	6%	?	21µM*	-82*	?	-15%
COC(=O)CCC(=O)OC1(C)C(=O)C2=COC(c3ccc(OC)cc3)=CC2=C(Br)C1=O (centres undefined)	?	32µM*	12µM*	-79*	-5%	45µM*
Cc1ccccc1Nc1ccc2nonc2c1[N+](=O)[O-]	13%	-18%	-10%	-2	3%	?
CC1=CC(C)(C)n2c(O)c(N=NC(N)=S)c3c(C)ccc1c32	5%	-26%	2%	2	-4%	-8%
CCOC(=O)C1(Cc2cccc(Cl)c2)CCCN(C(=O)c2ccoc2C)C1 (centres undefined)	7%	-23%	-23%	-1	-2%	-17%
Fc1ccccc1-c1n[nH]c(=S)n1CC1CCCO1 (centres undefined)	44%	-11%	-13%	3	-9%	-12%
COc1cccc(N2C(=O)[C@H]3C(C(=O)c4cnccn4)=NN[C@H]3C2=O)c1	46%	50µM*	-12%	0	-9%	50µM*
COc1ccccc1CNC(=O)c1c2c(nc3ccccc13)C(=O)N(C1CCCCC1)C2	59%	-16%	.	.	-4%	0%
Cc1cccc(NC(=O)C(=O)c2cc(C)n(-c3ccccc3)c2C)c1C	29%	-15%	.	.	-4%	-3%
COc1cc(C)c(Cc2cnc(N)nc2N)cc1OC	.	.	.	.	2%	-12%
Cc1nc(NC(=O)c2ccccc2)sc1-c1cc(C(=O)N2CCOCC2)nn1CCO	.	.	-7%	2	.	.
Cc1cccc(OCCSc2nc(N)cc(N)n2)c1	-10%	-12%[11.4 µM]	3.8µM*	-18	-6%	?
NNc1ccc(Cc2ccc(Cl)cc2Cl)nn1	23%	28µM*	-19%	7	-8%	2.8µM*
COc1cc(OC)c(NC(=O)Cn2nc(C)n3cccc3c2=O)cc1Cl	54%	-8%	.	.	-5%	-11%
C=CCc1ccc(OCCOCCOc2cccc3ccc(C)nc23)c(OC)c1	16µM*	1.1µM*	-6%	.	-4%	28µM*
CCN(CC)C(=O)CSC1=C(C#N)C(c2ccco2)C(C(=O)OCCOC)=C(C)N1 (centres undefined)	26%	79µM*!	-3%	-5	-7%	?
CCC(=O)Nc1nc2ccccc2n1CCN1CCOCC1	-10%	3.2µM*	-1%	3	-6%	.
CC(C)[C@@H](C(=O)N1CCCC1)N1C(=O)N2CCc3c([nH]c4ccccc34)[C@@]2(C)C1=O	14%	-29%	-15%	-6	-15%	-1%[57.1 µM]
CCc1ccccc1NC(=O)c1ccc(S(=O)(=O)NCC2CCCO2)cc1 (centres undefined)	9%	-8%	-15%	2	-2%	-2%
Cc1cccc(C)c1NC(=O)CN1C(=O)S/C(=C\c2cccn2-c2cccc(C(=O)O)c2)C1=O	-11%	50µM*	42µM*	-69*	-12%	79µM*
CCOc1ccc(Cc2n[nH]c(=S)n2N)cc1	?	8.9µM*	?	5	10%	-31%
COc1cccc(OC)c1OCCCCN1CCC(Cc2ccccc2)CC1	?	3.2µM*	-4%	-12	-2%	28µM*
Cc1cc(C)cc(OCCN2CCOCC2)c1	?	28µM*	0%	7	-9%	-31%
Cc1ccc(F)cc1NCC(=O)Nc1ccc(Br)cc1	29%	-24%	4%	29	-5%	-2%
SMILES	HP1b chromo inh	JMJD2A Tudor	PLK1 PBD inh	PI5P4Ka inh	GCN5L2 inh	BAZ2B block
CC1CCN(C2CCN(C(=O)c3ccccc3F)CC2)CC1	?	0.89µM*	2%	0	-2%	?
O=C(O)CCCN1C(=O)/C(=C/c2ccncc2)SC1=S	29%	11%	-5%	0	-11%	-7%
Oc1ccccc1-c1n[nH]c(=S)n1Cc1ccccc1	12%	20µM*	-3%	-21	3%	?
Nc1[nH]ncc1N=Nc1ccc(Cl)cc1	-3%	-34%	-7%	-2	-16%	?
CC(C)OCC(O)CN1CCNCC1 (centres undefined)	19%	79µM*	-11%	1	-11%	-4%
CCN(CC)c1ccc(C2CC(=O)Nc3cc(OC)c(OC)cc32)cc1 (centres undefined)	-48%	50µM*	-3%	6	-2%	45µM*
COc1ccc(-c2cc(CCC(=O)N3CCN(c4cc(C)ccc4C)CC3)[nH]n2)cc1	-6%	?	-4%	13	-4%	.
Cc1cccc(-c2noc(-c3ccc(NCC4CCCO4)c([N+](=O)[O-])c3)n2)c1 (centres undefined)	34%	-5%	.	.	-7%	-13%
COc1cccc(-c2sc3ccccc3c2-c2ccc(OCCN3CCCC3)cc2)c1	?	45µM*	-8%	24	-1%	.
Cc1ccc(OCC(=O)c2cc(C)n(C)c2C)c([N+](=O)[O-])n1	1%	-29%	-8%	0	-3%	56µM*
O=S1(=O)CCC(N=Nc2c(O)n(Cc3ccccc3)c3ccccc23)C1 (centres undefined)	10%	?	-12%	6	-8%	?
O=C(NCCc1ccccc1)c1ccc(CSc2nc3ccncc3n2Cc2ccc(F)cc2)cc1	45%	-11%	.	.	-1%	-8%
Cc1ccc2onc(CNC(=O)NCc3cccc(Cl)c3)c2c1	21%	-6%	.	.	3%	-20%
COc1ccc(NC(=O)CSC2=C(C#N)C(c3ccco3)C3=C(CCCC3=O)N2)c(OC)c1 (centres undefined)	-9%	-28%	-4%	-4	-9%	79µM*
Cc1ccc(S(=O)(=O)NNc2nc3ccccc3nc2C(F)(F)F)cc1	-85%	35µM*	8.4µM*	-21	-2%	45µM*
Oc1ccc(-c2nc(-c3ccccc3)c(-c3ccc(Br)cc3)[nH]2)cc1	-12%	?	.	.	-14%	?
COC(=O)c1c(NC(=O)CCc2ccc(C)o2)sc(C)c1C	30%	0%	-23%	-13	-1%	-11%
COc1ccc(CC(=O)NC2CCS(=O)(=O)C2)cc1 (centres undefined)	27%	-5%	5%	2	?	-12%
COCCN1Cc2cccc(C(=O)NCCCN3CCCC3=O)c2C1=O	20%	10%	3%	2	?	-5%
N#CCOC(=O)C1CCN(S(=O)(=O)c2ccc3c(c2)OCCO3)CC1	13%	-11%	-3%	7	-6%	-4%

Assay outcomes: PubChem, National Center for Advancing Translational Sciences (NCATS)
